From PubChem BioAssay
In the library only some 2.1% were active in any assay of this set; here they are far more common.
EBV LMP1 NFkB: EBV LMP1-driven NF-kappaB luciferase reporter inhibitors, primary screen, cell-based, luminescence, single point; inhibition, % at 12.5 µM; 350,000 tested, 0.69% active; LMP1-induced NF-kappaB luciferase reporter cells; in the data active means inhibition above about 41%;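 further: 0% = neutral control wells and 100% = reference inhibitor control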
PAX8 inh HTS: inhibitors of PAX8-driven TPO luciferase reporter, primary screen, RMG-I cells, single concentration; inhibition, % at 12.6 µM; 360,000 tested, 1.2% active; AID 652154, 2013; SteadyGlo, 24 h;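 active means mean replicate inhibition at least 60% with every replicate also reaching 60%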;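 further: luciferase light reporting Pax8 driven TPO promoter activity; plate controls were median of neutral control wells for no effect and mitoxantrone controls for full effect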
Shn3 inh set2: reduction of Shn3 3'UTR firefly luciferase signal, primary screen, Schnurri-3 inhibitor project, cell-based, Clone20 osteoblasts, set 2. Clone20 osteoblast Shn3 3'UTR firefly luciferase, 24 h. 360,000 tested, 0.52% active. inhibition, % at 12.5 µM;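 active means mean inhibition of at least 75% with every replicate also reaching 75%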;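 further: 0% = median of neutral control wells and 100% = pilot-screen positive control compound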
MITF TRPM1 inh: inhibitors of MITF-dependent TRPM1 promoter reporter, primary screen, cell-based, SK-MEL-5, single point, luciferase; inhibition, % at 12.5 µM; SK-MEL-5 TRPM1 promoter luciferase, 24 h; 330,000 tested, 0.83% active;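 active means mean inhibition across replicates of 60% or more, whatever share of single replicates reaches that level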
aSyn UTR inh: MLPCN primary screen, SNCA 5' untranslated region. alpha-synuclein 5'UTR reporter, inhibitor activity. inhibition, % (tested at 7.5 µM). 300,000 tested, 0.82% active; in the data active means inhibition above about 60%;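 further: H4 neuroglioblastoma cells stably carrying SNCA 5'UTR luciferase fusion; 0% = DMSO wells and 100% = positive control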
* marks the source's active call; other numbers are inactive results; . = not tested or not shown.

SMILES	EBV LMP1 NFkB	PAX8 inh HTS	Shn3 inh set2	MITF TRPM1 inh	aSyn UTR inh
CCCN1C[C@H](C)[C@@H](OC)CN(C)C(=O)c2ccc(NC(=O)c3cccc(F)c3)cc2OC[C@@H]1C	.	5	.	.	.
OC(c1cc(F)cc(Cl)c1)c1ncc(-c2ccc3ccccc3c2)[nH]1 (configuration not stated)	.	-37	-1	.	.
NNC(=O)c1nn(-c2ccc(Cl)cc2)cc1O	8	72*	-23	14	42
O=c1cc(CN2CCN(S(=O)(=O)c3ccc4ccccc4c3)CC2)nc2sccn12	-6	2	-5	12	4
COc1ccc(NC(=O)C[C@H]2C(=O)N(CCc3ccccc3)C[C@@H]2c2ccc(OC)cc2)cc1	44*	-21	-8	.	.
Cc1ccc(/C=C/c2nc3ccccc3c(=O)[nH]2)cc1	45*	-1	10	22	68*
CC1(C)N=C(N)N=C(N)N1c1cc(Cl)ccc1Cl	3	1	12	.	.
C[C@H]1CN([C@@H](C)CO)S(=O)(=O)c2ccc(C#CC3CCCC3)cc2O[C@@H]1CN(C)Cc1cccnc1	.	98*	.	.	.
C[C@H](CO)N1C[C@H](C)[C@H](CN(C)Cc2ccc(Cl)c(Cl)c2)Oc2ccc(NC(=O)Nc3ccc(F)cc3)cc2CC1=O	.	6	.	.	.
CC(=O)N1N=C(c2ccco2)CC1c1cccs1 (configuration not stated)	-12	.	-12	11	3
Cn1c(=O)[nH]c2cc3ccccc3cc21	14	-17	4	11	62*
COCCn1c(SCC(=O)Nc2cc(C(C)(C)C)nn2-c2ccccc2)nnc1-c1ccncc1	1	5	2	-5	10
CC1=NOC(=O)/C1=C\c1ccc(-c2ccc(Cl)cc2Cl)o1	3	-8	13	73*	2
N/C(=N\OC(=O)c1cccc(Br)c1)c1ccccn1	45*	7	-24	6	72*
Cc1ccc(S(=O)(=O)NC(=NC(Cc2ccccc2)C(=O)O)c2ccccc2)cc1 (configuration not stated)	-2	3	-17	13	10
CC(=O)Nc1nc2c(C)c(Cl)ccc2s1	-1	-8	-24	16	-15
CCC(=O)Nc1ccc(NC(=S)NC(=O)c2cc3ccccc3o2)cc1	2	-31	-2	-17	-24
O=C1/C(=C\c2ccco2)SC(=S)N1c1ccc(O)cc1	2	91*	8	-5	-24
Cc1nc(C)c(-c2csc(N)n2)s1	4	-11	-12	7	10
COc1ccc(Oc2ccc(/C=C/C(=O)c3cccc(OC)c3)cc2[N+](=O)[O-])cc1	-2	108*	-5	1	-49
COc1cc(/C=C2\CCC(C3CCCC3)C2=O)cc(OC)c1OC (configuration not stated)	0	-33	-7	-45	17
Cc1cc([N+](=O)[O-])ccc1-c1ccc(C2Nc3ccccc3C(=O)N2O)o1 (configuration not stated)	34	.	83	21	83*
CCN1CCc2c(sc(NC(=O)c3ccc(S(=O)(=O)N4CCCCCC4)cc3)c2C(=O)NC)C1	-2	.	11	67*	-14
COc1ccc(-c2csc(N(CCCN(C)C)C(=O)c3ccccc3F)n2)cc1	-21	63*	14	0	-3
COc1ccc2c3c([nH]c2c1)[C@H](CO)N(C(=O)C1CC1)CC31CCN(Cc2cccc(F)c2)CC1	.	69*	.	.	.
C[C@@H]1CCCCO[C@@H](CN(C)Cc2ccc(Cl)c(Cl)c2)[C@H](C)CN([C@@H](C)CO)C(=O)c2cc(NS(=O)(=O)c3ccc(Cl)cc3)ccc2O1	.	104*	.	.	.
O=C(Sc1cccc2cccnc12)c1ccc(F)cc1	.	106*	.	.	.
CC(C)C(NC(=O)CN1C(=O)c2ccccc2S1(=O)=O)C(C)C	0	-12	2	1	-6
COc1ccc(OCC(=O)Nc2cccc(S(=O)(=O)N(C)c3ccccc3)c2)c([N+](=O)[O-])c1	-16	-5	-8	-10	.
